An excerpt weighted towards active compounds, which were near 7.3% of everything screened.
Vaccinia mCherry = vaccinia inhibition (mCherry reporter); 0.63% of 310,000 active; Potency, µM (top dose mostly 36.5 µM), actives largely listed as inhibitors; Vaccinia virus mCherry reporter infection, fluorescence; calls by dose curve; tested in A549 cells; note: nearly all actives have a fitted effect of over 35% in size
HCV inh = HCV inhibition; AID 651820; 3.4% of 340,000 active; Huh7.5.1 HCVcc-Cre infection, luciferase reporter, 44 h; Potency, µM (doses to about 41.8 µM), hits mostly inhibitors; active = well fitted inhibition curve with a large enough effect; inconclusive = small, poorly fitted or top-dose-only effect, or another doubt; inactive = no such curve, though single readings can be large or run the other way
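Whole-lifecycle infectious HCVcc-Cre system; cells 1,000/well, compound then virus (~0.5 moi) added 4 h after plating, 44 h culture. Luciferase read 15 sec following 15 min substrate incubation, room temp.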
HCMV antiviral = human cytomegalovirus inhibition | HFF cells, HCMV-luciferase reporter, 72 h; active compounds read low | activity change, negative = inhibition, % at 57.5 µM | 4.5% of 410,000 active; in the data active = activity change below about -60%; inconclusive = no clear call, values can overlap the other calls; inactive = above about -39%
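Two compound doses tested in HFFs infected with HCMV-luciferase, MOI 1 PFU/cell, 72 h at 37C. Lysate luminescence read with OneGlo; data normalized against buffer-only and 10uM Salinomycin inhibitor controls.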
Vaccinia Venus = vaccinia inhibition (Venus reporter). Vaccinia virus Venus reporter expression, fluorescence. Potency, µM (doses to about 36.5 µM), actives largely listed as inhibitors. 0.46% of 330,000 active; calls by dose curve; tested in A549 cells; note: nearly all actives have a fitted effect of over 30% in size
FMDV inh = foot and mouth disease virus antiviral activity. FMDV antiviral cell-based qHTS. Potency, µM (titrated, usually from 57.9 µM), usual class: inhibitors. 1.2% of 410,000 active. AID 1159524; calls by dose curve; tested in HEK293T cells; note: read-out not given here; nearly all actives have a fitted effect of over 45% in size
Of the large screens only hits and unclear results are named; the others gave an inactive call.

CCOc1ccc(NC(=O)c2c3c(nc4ccccc24)CCC3)cc1	none
COc1ccc(CN2CC[C@H]3C=CC[C@@H](C(=O)N4CCN(c5ccccc5)CC4)[C@H]3C2=O)cc1OC	none (no result: HCV inh, HCMV antiviral, FMDV inh)
O=C(Nc1cccnc1)c1ccc(C(=O)Nc2cccnc2)cc1	none
CCCCN(Cc1ccco1)S(=O)(=O)c1csc(C(N)=O)c1	none (no result: Vaccinia mCherry, Vaccinia Venus)
O=C(Nc1ccn(CCCN2CCC(N3CCOCC3)CC2)c(=O)n1)OCc1ccccc1	none (no result: HCV inh)
O=C(c1ccc(-c2ccccc2)cc1)N1CCN(c2nc3ccccc3o2)CC1	none
O=[N+]([O-])c1ccc(N2CCOCC2)cc1SCc1ccco1	HCV inh 11.2µM
COc1cccc(O)c1CN1CCC(C(=O)Nc2ccc(-c3cccc(C)c3)cc2)CC1	HCV inh 1µM, Vaccinia Venus inconclusive, FMDV inh inconclusive
COc1ccc(OC)c(S(=O)(=O)N2CCC(C(=O)Nc3cccc(C)c3)CC2)c1	HCMV antiviral -61.1 (no result: FMDV inh)
Fc1cccc(Nc2cc3c(cn2)ncn3CC2CC2)c1	none (no result: Vaccinia mCherry, HCV inh, Vaccinia Venus, FMDV inh)
CSc1ccc(C2=CC(=O)C[C@H](c3ccc4c(c3)OCO4)C2)cc1	HCMV antiviral -64.3
CCn1c(=O)n(CC)c2cc(N3CCCC3)c(NC(=O)c3ccccc3F)cc21	Vaccinia mCherry inconclusive, HCV inh 12.6µM
CCOc1nc(-c2ccccc2)ccc1-c1noc(-c2ccco2)n1	HCV inh 10µM, HCMV antiviral inconclusive
Cc1c(NC(=O)C(C)OC(=O)CCOc2ccccc2)c(=O)n(-c2ccccc2)n1C (configuration not stated)	none
COc1ccc(/C=C2\C(=O)c3ccccc3OC2c2ccccc2)cc1 (configuration not stated)	none (no result: Vaccinia mCherry, Vaccinia Venus)
CCc1ccc(CNCc2cccs2)cc1	none
Nc1ccc(N2CCCCC2)c2nonc12	HCMV antiviral -67.3
Cc1ccc2c(c1)C(=O)C(=O)N2CC1COc2ccccc2O1 (configuration not stated)	HCMV antiviral -67.5
CC(C)/C=C1\CC/C(=C\c2cccnc2)C1=O	FMDV inh 28µM (no result: Vaccinia mCherry, Vaccinia Venus)
Cc1cc(NC(=O)COC(=O)c2ccc(Cl)cc2)no1	none (no result: HCV inh)
CC(C)(C)c1ccc(CC(=O)N2CCC2(C)C(=O)Nc2cnc3ccccc3c2)cc1 (configuration not stated)	HCMV antiviral inconclusive, FMDV inh 20µM (no result: HCV inh)
CC(=O)c1cccc(OCC(=O)c2cc(C)n(-c3cc(C)on3)c2C)c1	HCV inh inconclusive, FMDV inh 22.4µM
CCN(C(=O)c1cn(CC)c(=O)c2cc(OC)c(OC)cc12)c1ccccc1F	none (no result: HCV inh)
COc1cccc2c1C(=O)c1c(O)c3c(c(O)c1C2=O)CC(O)(C(C)=NO)CC3OC1CC(N)C(O)C(C)O1 (configuration not stated)	HCV inh inconclusive, HCMV antiviral -99.6
COc1cccc(OC)c1C(=O)NCCc1ccccc1	none (no result: Vaccinia mCherry, Vaccinia Venus)
COc1ccc(Br)cc1CN(C)C(=O)c1cnc(C)cn1	none (no result: Vaccinia mCherry, Vaccinia Venus)
O=C(Nc1ccc(F)cc1)C(c1cccc(F)c1)N1CCN(Cc2c(F)cccc2Cl)CC1 (configuration not stated)	none (no result: HCV inh)
Cc1ccc(SCc2nc(N)nc(Nc3ccccc3C)n2)c(C)c1	HCV inh inconclusive, HCMV antiviral -61 (no result: Vaccinia mCherry, Vaccinia Venus)
S=C(NCCc1ccccn1)Nc1ccc(Cl)cc1	HCMV antiviral -77.9
CCC(C)(C)NC(=O)c1ccccc1Oc1ccccc1	HCMV antiviral -75.6
Cn1cc(-c2cc3cnc(Nc4cccc(NS(C)(=O)=O)c4)cc3n2Cc2ccccc2)cn1	HCMV antiviral -87.7 (no result: Vaccinia mCherry, HCV inh, Vaccinia Venus, FMDV inh)
CC(C)c1cccc(-c2csc(C(O)c3ccc(F)c(F)c3)n2)c1 (configuration not stated)	HCMV antiviral -69.8 (no result: HCV inh)
COc1ccc2sc3c(=O)[nH]c4ccccc4c3c2c1	HCMV antiviral -83, Vaccinia Venus inconclusive (no result: Vaccinia mCherry)
Cc1ccc(S(=O)(=O)N2CCOCC2)cc1C(=O)N1CCCC1	HCV inh inconclusive
Cc1coc2c1c(C)cc1oc(=O)c(CC(=O)NCc3ccc(Cl)cc3)c(C)c12	none (no result: HCV inh)
Cc1cc(NC(=O)COC(=O)c2c(Cl)cccc2Cl)no1	HCMV antiviral -68.1 (no result: Vaccinia mCherry, Vaccinia Venus)
COc1cccc2c1C(=O)c1c(O)c3c(c(O)c1C2=O)C[C@@](O)(C(=O)CO)C[C@@H]3O[C@@H]1C[C@H](N)[C@H](O)[C@H](C)O1	none (no result: Vaccinia mCherry, HCV inh, HCMV antiviral, Vaccinia Venus)
COc1ccc(C(=O)NCCc2csc(-c3ccc(Cl)cc3)n2)cc1	HCMV antiviral inconclusive (no result: HCV inh)
CC(=O)N1CCC2(CC1)CN(Cc1ccccc1)C2	none (no result: Vaccinia mCherry, HCV inh, HCMV antiviral, Vaccinia Venus)
CC(C)Cn1cnc2c(Sc3c([N+](=O)[O-])ncn3C)nc(N)nc21	Vaccinia mCherry inconclusive, Vaccinia Venus inconclusive, FMDV inh inconclusive
Cc1nnnn1/C(=C\c1ccccc1)C(=O)OCC(=O)NC(C)(C)C	Vaccinia mCherry inconclusive, FMDV inh 18µM
Cn1c(CN2CCCCC2)nc2cc(NC(=O)c3ccccc3)ccc21	Vaccinia mCherry inconclusive, HCMV antiviral -60.0
CCc1ccc(-c2cc(C)no2)cc1S(=O)(=O)NCCCN1CCN(c2ccccc2)CC1	HCV inh 2µM, HCMV antiviral inconclusive, FMDV inh inconclusive
CC(=O)Nc1ccc(OCC(O)Cn2c3ccccc3c3ccccc32)cc1 (configuration not stated)	HCV inh inconclusive
Cc1ccc(CSc2nc(-c3ccc(C(C)(C)C)cc3)nc3cc(=O)[nH]n23)cc1	HCMV antiviral -105 (no result: HCV inh)
CCOC(=O)c1c(NC(=O)CCCOc2ccc(C)cc2)sc2c1CCC(C)C2 (configuration not stated)	none (no result: HCV inh)
CCC(=O)N1[C@H](CO)[C@@H]2c3ccccc3N(C(=O)Nc3ccc(Cl)cc3)C[C@@H]21	none (no result: Vaccinia mCherry, HCV inh, Vaccinia Venus, FMDV inh)
Cc1nn2c(NCCN(C)C)c3c(nc2c1-c1ccccc1)CCCC3	HCV inh 7.08µM, HCMV antiviral inconclusive
COc1cc(SC#N)ccc1N=Cc1c(C)[nH]n(-c2ccc(Cl)cc2)c1=O	none
COc1ccc(Nc2cc3c(cn2)cc(-c2cnn(C)c2)n3Cc2ccccc2)cc1OC	none (no result: Vaccinia mCherry, HCV inh, Vaccinia Venus, FMDV inh)
CCOC(=O)CSc1nnnn1-c1cc(OC)c(Cl)cc1OC	HCV inh inconclusive
Cc1ccc(NC(=O)c2ccc(Cl)c(NC(=O)c3cccs3)c2)cc1	HCV inh 12.6µM (no result: Vaccinia mCherry, Vaccinia Venus)
CC(=O)Oc1ccc(C(=O)Nc2cccc(C(=O)NC(C)(C)C)c2)cc1	HCV inh 13µM
N#CCCN(Cc1ccccc1)C(C(=O)NC1CCCCC1)c1ccnc2ccccc12 (configuration not stated)	none (no result: HCV inh)
C[C@H]1COc2cc(N3CCCC3)ccc2S(=O)(=O)N1	none (no result: Vaccinia mCherry, HCV inh, Vaccinia Venus, FMDV inh)
O=C(Nc1ccc2ccccc2c1)C(c1ccccc1)n1c(=O)c(-c2cc3ccccc3[nH]2)nc2ccccc21 (configuration not stated)	none (no result: HCV inh)
Cc1ccc2nc(N3CCC(C(=O)NC4CCCCC4)CC3)sc2c1	HCV inh inconclusive

Screening results as filed in PubChem.
